Among the data in the supplement of paper PMC4206467 are ATP content values, retold here.

This experiment concerns Perkinsus marinus PRA240. The experiment in a line: ATP content (proliferation) relative to DMSO control; higher = more parasite growth (less inhibition). Particulars: 20 µM; 4 days. How it is done:
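Perkinsus marinus PRA240 trophozoites (2-5x10^6 cells/ml, 100 µl, 96-well) were exposed once to MMV Malaria Box compounds at 20 µM (0.1% DMSO) in triplicate. ATP content (ATPlite bioluminescence) was read at day 4 post-exposure and normalised to DMSO + cells control wells (100% activity). Compounds were identified by joining plate and well to the Malaria Box list.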
Regarding `O=C(CCc1ccco1)NC1CCN(CC2(c3ccc(Cl)cc3)CCC2)CC1`, the ATP content came out at 103%.

Consider `COc1ccc(CN2CCN(Cc3ccccc3)CC2)c(O)c1`, for which the ATP content came to 194%.

For the compound `CCOc1cc(CNC(C)C(O)c2ccccc2)cc(Cl)c1OCC` (stereo not given), the ATP content was found to be 120%.

On to `Oc1ccc(Br)cc1CN1CCN(Cc2cccc(F)c2)CC1`, for which the ATP content turned out to be 95.2%.

For `CCOc1c(Cl)cc(CNC(C)C(O)c2ccccc2)cc1OC` (stereo not given), the ATP content was found to be 75.7%.

Compound `COc1cc(CNCCc2ccc(Cl)cc2)cc(OC)c1O` displayed an ATP content of 130%.

`Oc1ccc(C(=C(Cl)Cl)c2ccc(O)cc2)cc1` displayed an ATP content of 137%.

`Oc1ccc(Br)cc1CN1CCN(Cc2ccc(Cl)cc2)CC1` displayed an ATP content of 129%.

Compound `CCCCCCc1cc(O)c2c3c(c(=O)oc2c1)CCC(C)C3` (stereo not given) registered an ATP content of 33.1%.

`CN(N=O)C1=C(NC2CCCCC2)C(=O)c2ccccc2C1=O` had an ATP content of 45.9%.
